What was measured:
Format in all cases: functional
[1] = target: Solute carrier family 2, facilitated glucose transporter member 1 (Homo sapiens) (UniProt P11166); test: ST_JUDE_LEISH: Cytotoxicity at 2uM final concentration against transgenic Leishmania Mexicana promastigotes LmGLUT1 that are glucose transport deficient and complemented with the human glucose transporter GLUT1. Activity is measured by DNA content using SYBR green in vitro
[2] = target: Hexose transporter 1 (Plasmodium falciparum) (UniProt O97467); test: ST_JUDE_LEISH: Cytotoxicity at 2uM final concentration against transgenic Leishmania Mexicana promastigotes LmPfHT that are glucose transport deficient and complemented with the Plasmodium falciparum hexose transporter. Activity is measured by DNA content using SYBR green in vitro
[3] = target: Glucose transporter (Leishmania mexicana) (UniProt O61059); test: ST_JUDE_LEISH: Cytotoxicity at 2uM final concentration against transgenic Leishmania Mexicana promastigotes LmGT2 that are glucose transport deficient and complemented with the L. Mexicana glucose transporter 2. Activity is measured by DNA content using SYBR green in vitro

Sequence of Solute carrier family 2, facilitated glucose transporter member 1 (Homo sapiens) (P11166 whole entry): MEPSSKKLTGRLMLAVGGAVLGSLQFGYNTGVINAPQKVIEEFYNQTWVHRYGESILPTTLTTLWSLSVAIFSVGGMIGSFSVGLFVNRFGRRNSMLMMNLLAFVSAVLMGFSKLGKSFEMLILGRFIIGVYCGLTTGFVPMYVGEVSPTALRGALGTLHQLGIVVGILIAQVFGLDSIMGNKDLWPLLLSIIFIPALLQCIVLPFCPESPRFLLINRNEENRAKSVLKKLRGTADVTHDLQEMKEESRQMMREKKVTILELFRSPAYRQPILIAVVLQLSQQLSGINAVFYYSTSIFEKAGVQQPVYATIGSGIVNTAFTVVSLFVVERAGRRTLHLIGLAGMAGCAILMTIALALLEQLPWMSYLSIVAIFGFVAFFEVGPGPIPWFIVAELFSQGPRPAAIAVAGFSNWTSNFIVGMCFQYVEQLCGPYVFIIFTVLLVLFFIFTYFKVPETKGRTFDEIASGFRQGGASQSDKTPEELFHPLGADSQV

| SMILES | inhibition [1] | inhibition [2] | inhibition [3] |
| --- | --- | --- | --- |
| Cc1ccc(C)c(Cn2ccc3nc(N)nc(N)c32)c1 | 2.05% | 1.94% | -0.67% |
| CC1(C)NC(N)=NC(=N)N1OCCOc1cccc(C(F)(F)F)c1 | 1.04% | 0.2% | 2.45% |
| COc1cc(Cc2cnc(N)nc2N)ccc1OCc1ccc(NC(C)=O)cc1 | 1.71% | 4.96% | 3.61% |
| Cc1cccc2nc(-c3cccc(-c4cccc(NC(=O)NC5CC5c5ccccc5)c4)c3)[nH]c12 (configuration not stated) | 1.8% | 2.2% | 5.21% |
| Cc1cc(C(=O)CN2C(=O)NC(C)(c3cccc4ccccc34)C2=O)c(C)n1Cc1ccco1 (configuration not stated) | 6.55% | 6.14% | 4.09% |
| COc1ccccc1CNC(=O)c1nn(-c2ccc(Cl)cc2)c(=O)c2ccccc12 | 4.66% | 4.83% | 3.54% |
| CCCCCCN1CCCN(Cc2ccc(C(=O)Nc3ccc(CC)cc3)cc2)CC1 | 11.4% | 10.9% | 10.6% |
| COc1cccc2c(NN=Cc3ccccc3Cl)cc(C)nc12 | 48% | 63.1% | 21.7% |
| CN(C)c1ccc(CN2CCCCC(NC(=O)c3cc(-c4ccccc4Cl)cs3)C2)cc1 (configuration not stated) | 2.84% | 2.86% | 4.6% |
| NCC1(c2nc(-c3ccc(Cl)c(O)c3)c(-c3ccncc3)[nH]2)CCCCC1 | 3.72% | 2.75% | 0.55% |
| COc1ccc(CNc2nccc3ccc(-c4ccc(N)nc4)cc23)cc1 | -2.02% | -0.06% | -0.73% |
| CC(C)CNCc1cccc(-c2cccc(CN(CCCN3CCN(C)CC3)C(=O)/C=C/c3ccccc3)c2)c1 | -1.06% | -1.23% | -4.91% |
| Cc1cc2c(cc1C(F)(F)F)N(C(=O)Nc1cccc(C(=O)NC3CCN(Cc4ccccc4)CC3)c1)CC2 | 2.13% | 3.38% | 3.16% |
| CCN(CC)CCCC(C)N/C(=N\c1ccccc1Br)Nc1ccc(C#N)cc1O (configuration not stated) | 1.03% | 0.06% | -1.67% |
| Oc1ccc(CCNc2nc(NCCCOc3ccccc3-c3ccc(F)cc3)nc(N3CCNCC3)n2)cc1 | 13.3% | 14.8% | 9.28% |
| CN(C)c1ccc(NC2=NC(N)=NC(C)(C)N2)cc1 | 0.38% | 1.5% | 0.7% |
| CCC(C)(C)c1ccc(OCCCC(=O)Nc2ccc(Cl)c([N+](=O)[O-])c2)c(C(C)(C)CC)c1 | 0.37% | 0.79% | 1.34% |

| SMILES | inhibition [1] | inhibition [2] | inhibition [3] |
| --- | --- | --- | --- |
| COc1ccc2ncc(F)c(CCN3C4CCC3CC(NCc3cc5c(cn3)OCS5)C4)c2n1 (configuration not stated) | 32.5% | 41.5% | 64.1% |
| COc1cc(CNC2Cc3ccccc3C2)ccc1Oc1ccc2nc[nH]c2c1 | 2.66% | 0.67% | 0.95% |
| CCn1ncc(Cl)c1CN(C)S(=O)(=O)c1ccc2ccccc2c1 | 5.72% | 6.41% | 6.31% |
| CCCNCc1c(O)ccc2c(CNCCC)c(O)ccc12 | 0.17% | -0.89% | 0.49% |
| CN(C)CCNC(=O)c1cccc(-c2cnc3ccc(NCc4ccc(Cl)c(Cl)c4)nn23)c1 | 8.3% | 8.99% | 7.6% |
| COc1ccc(-c2nc(NC(=O)CSc3ccccc3)sc2C)cc1 | 9.07% | 4.4% | 6.37% |
| COc1ccc(CCN(C)CCCCc2ccc(NC(=O)c3cccc4c(=O)c5cc(F)ccc5sc34)cc2)cc1OC | 9.78% | 4.42% | 2.03% |
| Cc1cc(-c2ccc(CNC3CCN(C)CC3)cc2)ccc1S(=O)(=O)NCc1ccccc1 | 3.29% | 3.32% | 1.14% |
| COc1ccc2nccc([C@@H](O)CN3CCC(NC(=O)C(c4ccccc4C)N4CCC(Cc5ccccc5)CC4)CC3)c2c1 (some centres not stated) | 1.73% | 1.16% | 2.38% |
| COc1cc(Cc2cnc3nc(N)nc(N)c3c2C)cc(OC)c1OC | 1.29% | 1.49% | 1.69% |
| Cc1nn(-c2ccc(Cl)cc2)c2[nH]c(CN3CCN(c4cccc(Cl)c4)CC3)cc(=O)c12 | 20.2% | 21% | 17% |
| C=CCc1cccc(C)c1OCCCON1C(=N)N=C(N)NC1(C)C | 1.09% | 2.76% | 1.9% |
| N#Cc1ccc(N2CCN(Cc3ccc(-c4ccc(-c5nc6cc(C(F)(F)F)ccc6[nH]5)cc4)cc3)CC2)nc1 | 2.63% | 4.69% | 1.55% |
| Cc1cccc2nc(-c3cccc(-c4cccc(C(=O)NCCN5CCCC5)c4)c3)[nH]c12 | 1.04% | 1.28% | -0.38% |
| N=c1c2nc(-c3c(F)cccc3Cl)[nH]c(=O)c2[nH]c(=O)n1-c1ccccc1 | 2.91% | 11.5% | 3.34% |
| CC1CCCN(C(=O)c2cc(-c3ccccn3)nc3c(Cl)cccc23)C1 (configuration not stated) | 2.19% | 1.26% | 1.25% |
| CC(C)c1ccc(NC(=O)NCC2CCCN(CCCCCNC(=O)/C=C/c3ccc(Cl)c(Cl)c3)C2)cc1 (configuration not stated) | 2.73% | 1.74% | 2.62% |
